The results in this text go back to PubChem BioAssay (Tox21).

A number with no mark means an inactive call. Results filed as inconclusive are left out. Calls of active or inactive are those of the source. Unless noted, calls come from the whole dose curve; as a rule, active = well fitted curve in the direction sought with a large enough effect in the repeat runs; inconclusive = weak or mixed curves; inactive = no such curve, though single readings can be large; an effect the other way counts as inactive or inconclusive.

Experiment [1] can be described thus: qHTS assay to test for compound auto fluorescence at 535 nm (green) in HEK293 cells (AID 720680).
Experiment [2] can be described thus: qHTS assay to test for compound auto fluorescence at 460 nm (blue) in HEK293 cell free culture (AID 720681). The procedure, abridged:
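Blue fluorescence (Ex 405/Em 460 nm, triamterene-equivalent) was read immediately after pin transfer of compound or DMSO into medium (DMEM, 10% FBS) without cells.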
For orientation: qHTS replaces the single test concentration by a dilution series.

A short description of experiment [3]: qHTS assay to test for compound auto fluorescence at 535 nm (green) in HEK293 cell free culture (AID 720682). The procedure, abridged:
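Each library compound, or DMSO control, is added by pintool to medium alone, comprising DMEM and 10% FBS. Emission at 535 nm following 485 nm excitation is quantified against fluorescein.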

The nature of experiment [4]: qHTS assay to test for compound auto fluorescence at 590 nm (red) in HEK293 cell free culture (AID 720683). The procedure, abridged:
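Red-channel autofluorescence of compounds in culture medium (DMEM, 10% FBS), no cells, measured at 540/590 nm. Rose Bengal sodium is the reference fluorophore for equivalence.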

Experiment [5] is described as follows: qHTS assay to test for compound auto fluorescence at 590 nm (red) in HepG2 cell free culture (AID 720684). Summed up: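 Cell-free; medium MEM + 10% FBS; compound or DMSO added by pintool; read Ex 540/Em 590 nm; Rose Bengal sodium as red reference fluorophore.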
Experiment [6] can be described thus: qHTS assay to test for compound auto fluorescence at 460 nm (blue) in HepG2 cell free culture (AID 720685). The procedure, abridged:
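Cell-free plates of MEM plus 10% FBS received 23 nL compound or DMSO vehicle; blue-channel (405/460 nm) intensity scored against triamterene as reference fluorophore.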

A short description of experiment [7]: qHTS assay to test for compound auto fluorescence at 535 nm (green) in HepG2 cell free culture (AID 720686).
Experiment [8] is described as follows: qHTS assay to test for compound auto fluorescence at 460 nm (blue) in HepG2 cells (AID 720687). The procedure, abridged: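 Blue-channel autofluorescence (Ex/Em 405/460 nm, triamterene-equivalent) was measured after 1 hr compound exposure at 37 C, 5% CO2. Cells were HepG2, plated overnight at 37 C in MEM plus 10% FBS.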
Experiment [9] deals with Glucocorticoid receptor (Homo sapiens) (UniProt P04150). Briefly: qHTS assay to identify small molecule agonists of the glucocorticoid receptor (GR) signaling pathway (AID 720691; active = well fitted activation curve with a large enough effect in the signal ratio in the repeat runs, not every such curve was filed as active; the % refers to the signal ratio). The procedure, abridged: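 Cells: GR-bla HeLa, endogenous GR with stably integrated GRE-beta-lactamase reporter. Treatment 18 h, 37 C, compounds delivered in DMSO. Detection via LiveBLAzer B/G FRET substrate, 2 h RT, fluorescence intensity.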

For experiment [10] the target is unchanged. The experiment in a line: qHTS assay to identify small molecule antagonists of the glucocorticoid receptor (GR) signaling pathway (AID 720692; active = well fitted inhibition curve with a large enough effect in the signal ratio in the repeat runs, not every such curve was filed as active; the % refers to the signal ratio; note: potency is the fitted concentration of half-maximal effect). The procedure, abridged: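 Quantitative HTS in antagonist format: HeLa cells expressing endogenous GR and a stably integrated GRE-bla reporter, stimulated with 5 nM dexamethasone (final) alongside test compounds for 18 h.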

Experiment [11] is described as follows: qHTS assay to identify small molecule antagonists of the glucocorticoid receptor (GR) signaling pathway - cell viability counter screen (AID 720693). Note: nearly all actives have a fitted effect of over 55% in size.
A short description of experiment [12]: qHTS assay for identifying genotoxic compounds that show differential cytotoxicity against isogenic chicken DT40 cell lines with known DNA damage response pathways - wild type cell line (AID 743012). Note: nearly all actives have a fitted effect of over 60% in size. Note: potency is the fitted concentration of half-maximal effect. Summed up: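 Luminescent ATP viability signal (CellTiter-Glo, 30 min RT) recorded after wild type DT40 cells were incubated with compounds for 40 h at 37 C/5% CO2.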

Experiment [13] is described as follows: qHTS assay for identifying genotoxic compounds that show differential cytotoxicity against isogenic chicken DT40 cell lines with known DNA damage response pathways - Rad54/Ku70 mutant cell line (AID 743015). Note: nearly all actives have a fitted effect of over 60% in size. Note: potency is the fitted concentration of half-maximal effect.
Experiment [14] in a line: qHTS assay to identify small molecule antagonists of the androgen receptor (AR) signaling pathway using the MDA cell line - cell viability counter screen (AID 743041; note: nearly all actives have a fitted effect of over 45% in size). The procedure, abridged: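 Viability read by CellTiter-Fluor fluorescence in the same wells as the antagonist screen, added after 15.5 h of a 16 h, 37C exposure. Human breast carcinoma MDA-kb2 AR-luc cells, compounds co-dosed with agonist R1881.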

The nature of experiment [15]: qHTS assay for identifying genotoxic compounds that show differential cytotoxicity against isogenic chicken DT40 cell lines with known DNA damage response pathways - Rev3 mutant cell line (AID 743014). Note: nearly all actives have a fitted effect of over 55% in size. Note: potency is the fitted concentration of half-maximal effect.
The nature of experiment [16]: qHTS assay to identify small molecule antagonists of the androgen receptor (AR) signaling pathway - cell viability counter screen (AID 743033; note: nearly all actives have a fitted effect of over 45% in size).
The target in experiment [17] is Androgen receptor (Homo sapiens) (UniProt P10275). Briefly: qHTS assay to identify small molecule antagonists of the androgen receptor (AR) signaling pathway (AID 743035; active = well fitted inhibition curve with a large enough effect in the signal ratio in the repeat runs, not every such curve was filed as active; the % refers to the signal ratio). Summed up:
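Quantitative HTS of the Tox21 10K library used HEK293 AR-UAS-bla cells stimulated with R1881 alongside compound for 16 h at 37C, followed by beta-lactamase FRET detection (LiveBLAzer B/G, 2 h, RT).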

For experiment [18] the target is unchanged. Briefly: qHTS assay to identify small molecule agonists of the androgen receptor (AR) signaling pathway (AID 743036; active = well fitted activation curve with a large enough effect in the signal ratio in the repeat runs, with a control signal flat, not every such curve was filed as active; the % refers to the signal ratio). Summed up:
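Following a 4 h settling period, AR-UAS-bla HEK293 cells were dosed with compounds for 16 h at 37C. A 2 h room-temperature incubation with LiveBLAzer B/G FRET substrate preceded the fluorescence measurement.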

Experiment [19] shares this target. Briefly: qHTS assay to identify small molecule agonists of the androgen receptor (AR) signaling pathway using the MDA cell line (AID 743040; note: nearly all actives have a fitted effect of over 20% in size). The procedure, abridged:
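Luciferase agonist assay: 16 h compound exposure at 37C without CO2 in MDA-kb2 AR-luc cells, whose MMTV promoter responds to both AR and GR. Luminescence measured after 30 min room-temperature incubation with ONE-Glo.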

For experiment [20] the target is unchanged. Briefly: qHTS assay to identify small molecule antagonists of the androgen receptor (AR) signaling pathway using the MDA cell line (AID 743042; note: nearly all actives have a fitted effect of over 55% in size). The procedure, abridged: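 Antagonist mode: compounds plus R1881 agonist added to MDA-kb2 AR-luc cells, incubated 16 h at 37C. Luciferase reporter luminescence quantified, with multiplexed CellTiter-Fluor readout for cell viability.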

Sequence of Glucocorticoid receptor (Homo sapiens) (P04150 whole entry, looked up): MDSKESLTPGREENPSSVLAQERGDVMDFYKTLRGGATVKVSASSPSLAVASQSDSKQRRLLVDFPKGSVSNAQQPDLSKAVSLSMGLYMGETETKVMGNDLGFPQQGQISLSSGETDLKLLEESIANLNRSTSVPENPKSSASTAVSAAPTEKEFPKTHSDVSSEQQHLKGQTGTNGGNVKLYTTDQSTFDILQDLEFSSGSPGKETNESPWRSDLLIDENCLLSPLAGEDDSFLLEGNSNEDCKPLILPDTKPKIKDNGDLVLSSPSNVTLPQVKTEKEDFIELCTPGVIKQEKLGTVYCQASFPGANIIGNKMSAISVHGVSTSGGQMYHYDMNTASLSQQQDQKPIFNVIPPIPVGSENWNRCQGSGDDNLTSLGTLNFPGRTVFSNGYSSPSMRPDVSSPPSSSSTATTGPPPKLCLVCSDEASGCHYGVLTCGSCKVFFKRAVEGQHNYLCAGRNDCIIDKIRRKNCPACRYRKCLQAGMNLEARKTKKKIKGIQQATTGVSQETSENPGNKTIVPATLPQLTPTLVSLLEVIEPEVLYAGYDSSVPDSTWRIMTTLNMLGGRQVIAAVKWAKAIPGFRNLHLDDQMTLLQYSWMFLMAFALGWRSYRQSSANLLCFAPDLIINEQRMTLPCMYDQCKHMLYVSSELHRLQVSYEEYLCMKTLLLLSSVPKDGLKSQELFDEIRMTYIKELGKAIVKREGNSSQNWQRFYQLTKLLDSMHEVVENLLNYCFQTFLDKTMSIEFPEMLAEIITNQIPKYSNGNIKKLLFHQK
Sequence of Androgen receptor (Homo sapiens) (P10275 whole entry, looked up): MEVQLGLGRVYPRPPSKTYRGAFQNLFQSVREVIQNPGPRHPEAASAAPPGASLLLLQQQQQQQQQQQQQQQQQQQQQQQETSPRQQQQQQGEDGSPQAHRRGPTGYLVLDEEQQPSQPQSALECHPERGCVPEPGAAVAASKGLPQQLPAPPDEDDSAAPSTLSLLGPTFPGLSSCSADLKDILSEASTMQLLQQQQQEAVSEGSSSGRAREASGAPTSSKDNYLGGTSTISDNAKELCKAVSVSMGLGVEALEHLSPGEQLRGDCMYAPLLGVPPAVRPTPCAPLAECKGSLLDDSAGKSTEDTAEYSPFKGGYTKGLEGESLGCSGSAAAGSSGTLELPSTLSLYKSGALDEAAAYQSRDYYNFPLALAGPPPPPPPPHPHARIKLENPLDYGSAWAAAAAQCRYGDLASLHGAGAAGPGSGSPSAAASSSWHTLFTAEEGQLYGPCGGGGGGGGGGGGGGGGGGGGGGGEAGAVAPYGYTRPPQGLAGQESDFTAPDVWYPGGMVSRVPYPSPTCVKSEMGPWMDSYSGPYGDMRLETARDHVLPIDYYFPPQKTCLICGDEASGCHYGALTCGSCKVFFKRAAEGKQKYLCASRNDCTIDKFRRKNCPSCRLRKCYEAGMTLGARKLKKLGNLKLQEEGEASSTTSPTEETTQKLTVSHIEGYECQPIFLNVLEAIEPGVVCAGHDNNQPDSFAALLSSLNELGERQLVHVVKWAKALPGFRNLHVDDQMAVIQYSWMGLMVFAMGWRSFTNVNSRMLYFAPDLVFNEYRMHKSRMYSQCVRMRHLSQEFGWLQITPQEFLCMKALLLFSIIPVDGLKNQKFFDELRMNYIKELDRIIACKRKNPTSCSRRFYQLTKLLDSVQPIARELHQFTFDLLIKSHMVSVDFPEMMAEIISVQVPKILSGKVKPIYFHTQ

On to `CC(=O)Nc1cc([As](=O)(O)O)ccc1O`, for which the compound was classed as inactive in experiment [1], in [2], in experiment [3], in experiment [4], in experiment [5] and in experiment [6]. Moreover, the compound was classed as inactive in experiment [7], in [8] and in [9]. For the same compound, the Potency entry in [10], in [11], in experiment [12], in [13] and in [14] was “inactive” throughout.
As to `CCCCc1ccc(O)cc1`, the call in experiment [1], in [2], in experiment [3], in experiment [4], in experiment [5] and in [6] was inactive. Further, the compound was classed as inactive in experiment [7], in experiment [8] and in [9]. In addition, the Potency result in experiment [10], in [11], in experiment [12], in experiment [15], in experiment [13] and in [16] was “inactive” in each case.
Turning to `CN/C(=N\[N+](=O)[O-])NCC1CCOC1` (stereo not drawn), the call in [1], in experiment [2], in experiment [3], in experiment [4], in experiment [5] and in [6] was inactive. The result in [7], in experiment [8] and in [9] was inactive. The Potency entry in [10], in [11], in experiment [12], in experiment [15], in experiment [13] and in experiment [16] was “inactive” in each case. Moreover, in [14], the Potency entry is “inactive”.
For `CN1C(=S)CN=C(c2ccccc2)c2cc(Cl)ccc21`, the compound was called inactive in [1], in experiment [2], in experiment [3], in [4], in experiment [5] and in experiment [6]. Also, the compound was classed as inactive in experiment [7], in experiment [8] and in experiment [9]. Moreover, the Potency in [10] was 12 µM (active); in experiment [12], 23.7 µM (active); in [13], 29.8 µM (active). Also, the Potency entry in experiment [11] and in experiment [16] was “inactive” in each case.
On to `O=C(Oc1ccc(Br)cc1)N1CCN2CCC1CC2`, for which the call in experiment [1], in [2], in [3], in experiment [4], in [5] and in experiment [6] was inactive. Besides, the compound was classed as inactive in [7], in experiment [8] and in experiment [9]. Also, the Potency entry in experiment [10], in experiment [11], in experiment [16] and in [14] was “inactive” throughout. Besides, the Potency in experiment [15] is 54.5 µM (active); in [13], 61.1 µM (active).
Turning to `Cc1cnc[nH]1`, the result in [1], in experiment [2], in experiment [3], in experiment [4], in experiment [5] and in experiment [6] was inactive. Moreover, the compound was called inactive in experiment [7], in [8], in experiment [9], in experiment [18] and in experiment [20]. Moreover, the Potency entry in [10], in experiment [11], in [12], in experiment [15], in [13] and in experiment [17] was “inactive” in each case. Besides, the Potency entry in experiment [19] and in experiment [14] was “inactive” in each case.
Take `Cc1cc(C)c(C(=O)P(=O)(C(=O)c2c(C)cc(C)cc2C)c2ccccc2)c(C)c1`: the outcome in experiment [1], in [2], in experiment [3], in experiment [4], in [5] and in experiment [6] was inactive. Besides, the outcome in experiment [7], in [8] and in experiment [9] was inactive. Moreover, the Potency entry in experiment [10], in [11], in [12], in experiment [13], in experiment [16] and in experiment [14] was “inactive” in each case.
In the case of `CCNc1nc(NC(C)C)nc(OC)n1`, the compound was classed as inactive in [1], in experiment [2], in experiment [3], in [4], in [5] and in [6]. Also, the call in experiment [7], in experiment [8] and in [9] was inactive. Further, the Potency entry in [10], in experiment [11], in experiment [15], in experiment [13], in experiment [16] and in experiment [14] was “inactive” each time.
For `C[C@]12CC[C@H]3[C@@H](CC=C4C[C@@H](O)CC[C@@]43C)[C@@H]1CC[C@@H]2O`, the result in [1], in experiment [2], in experiment [3], in [4], in [5] and in experiment [6] was inactive. The outcome in experiment [7], in experiment [8] and in [9] was inactive. Also, the results for the Potency in experiment [10] and in experiment [13] were 6.01 µM (active) and 29.8 µM (active), respectively. Also, the Potency entry in experiment [11], in [15], in experiment [16] and in experiment [14] was “inactive” in each case.
